# From PubChem BioAssay AID1963317 (National Center for Advancing Translational Sciences (NCATS), 2024)
# Inconclusive results are not listed. A call without a number means that no potency is given here. The source made the active and inactive calls. Calls come from the whole dose curve.
# Biological target: Tyrosine-protein kinase ABL1 (Homo sapiens) (UniProt P00519)
# Assay: ABL1 kinase (ABL1-N-HiBiT) enzymatic inhibition screen - Functional assay
# Details: luminescence; series mostly up to 57.5 µM
# Description: National Center for Advancing Translational Sciences (NCATS),
# National Institute of Health (NIH), Maryland
# Discovery and optimization of novel protein-binding ligands underlies many of the methods and applications of biology, drug discovery, clinical diagnostics, and environmental toxicology. Assays for detecting the interaction of, for example, a molecule with a macromolecular target also referred to here as the target of interest (TOI) is dependent on a compatible output technology. Depending on the nature and knowledge surrounding the TOI, whether a receptor, enzyme, regulatory subunit or scaffold, or a sequence-defined nucleic acid folded into a complex tertiary structure, assay strategies can vary widely.
# Here we exploit ligand-biased changes in the structural dynamics of the target protein to control reporter alpha complementation allowing a non-competitive, non-functional, non-separation measure of ligand-target interaction.
# Using a chemical library of >1,200 compounds enriched for scaffolds known to be associated with the inhibition of firefly luciferase (FLuc) activity (PubChem AIDs 2309) we first illustrate and compare the Structural Dynamics Response (SDR) assay vs. the standard functional FLuc enzyme assay (2). Secondly, we show the specificity and sensitivity of the SDR for the Abelson tyrosine kinase (ABL1) compared to the serine/threonine protein kinase A, using an enriched chemical library of 128 compounds selected, in part, for activity annotated with ABL1 kinase activity using the Pharos database (3).
# (1) A. S. Dixon et al., NanoLuc Complementation Reporter Optimized for Accurate Measurement of Protein Interactions in Cells.
# Chemistry & Biology, 19, 1060 - 1072 (2012).
# (3) K. J. Kelleher et al., Pharos 2023: an integrated resource for the understudied human proteome. Nucleic Acids Res 51, D1405-D1416 (2023).
# PROTOCOL TABLE (as described by Inglese J, Shamu CE and Guy RK. 2007)
# SEQUENCE No. (e.g., 1, 2, 3, etc.); […] (e.g., C. elegans, Compounds, Incubation, Read, etc.); VALUE and DESCRIPTION.
# 1. Reagent. Dispense 4 uL ABL1-N-HiBiT enzyme per well at a final enzyme concentration of 10 nM in buffer with 87.5 uM ATP (functional assay) into columns 2-48 of four replicate Greiner 1536-well white, solid bottom high base, medium plates per assay. Dispense respective buffer without enzyme at 4 uL/well in column 1 of assay plates using BioRaptr 2.
# 2. Compounds. Library compounds added at 23 nL/well by pin transfer. DMSO neutral control and imatinib positive control added at 25 nL/well, transfer by Mosquito dispenser.
# 3. Incubation. Incubate enzyme and compounds at room temperature for 30 min, protected from light.
# 4. Reagent. (Functional assay) Transfer 25 nL of abltide peptide substrate to each well of four replicate kinase assay plates with Mosquito dispenser.
# 5. Incubation. (Functional assay) Kinase enzyme incubated with peptide substrate for 3 h at room temperature, protected from light.
# 6. Reagent. (Functional assay) Add 4 uL/well of Kinase-Glo Plus reagent (Promega) to kinase activity assay plates, in the presence of ATP.
# 7. Detector. (Functional assay) Luminescence measured using CCD-based camera (ViewLux) with settings as follows: Exposure, 1 sec; Gain, High; Speed, Slow; Binning, 2X.
# Inglese J, Shamu CE and Guy RK, Reporting data from high throughput screening of small molecule libraries, Nature Chemical Biology, 2007, 3(8): 438-441. doi.org/10.1038/nchembio0807-438.
# Tyrosine-protein kinase ABL1 (Homo sapiens), sequence (P00519 whole entry, looked up): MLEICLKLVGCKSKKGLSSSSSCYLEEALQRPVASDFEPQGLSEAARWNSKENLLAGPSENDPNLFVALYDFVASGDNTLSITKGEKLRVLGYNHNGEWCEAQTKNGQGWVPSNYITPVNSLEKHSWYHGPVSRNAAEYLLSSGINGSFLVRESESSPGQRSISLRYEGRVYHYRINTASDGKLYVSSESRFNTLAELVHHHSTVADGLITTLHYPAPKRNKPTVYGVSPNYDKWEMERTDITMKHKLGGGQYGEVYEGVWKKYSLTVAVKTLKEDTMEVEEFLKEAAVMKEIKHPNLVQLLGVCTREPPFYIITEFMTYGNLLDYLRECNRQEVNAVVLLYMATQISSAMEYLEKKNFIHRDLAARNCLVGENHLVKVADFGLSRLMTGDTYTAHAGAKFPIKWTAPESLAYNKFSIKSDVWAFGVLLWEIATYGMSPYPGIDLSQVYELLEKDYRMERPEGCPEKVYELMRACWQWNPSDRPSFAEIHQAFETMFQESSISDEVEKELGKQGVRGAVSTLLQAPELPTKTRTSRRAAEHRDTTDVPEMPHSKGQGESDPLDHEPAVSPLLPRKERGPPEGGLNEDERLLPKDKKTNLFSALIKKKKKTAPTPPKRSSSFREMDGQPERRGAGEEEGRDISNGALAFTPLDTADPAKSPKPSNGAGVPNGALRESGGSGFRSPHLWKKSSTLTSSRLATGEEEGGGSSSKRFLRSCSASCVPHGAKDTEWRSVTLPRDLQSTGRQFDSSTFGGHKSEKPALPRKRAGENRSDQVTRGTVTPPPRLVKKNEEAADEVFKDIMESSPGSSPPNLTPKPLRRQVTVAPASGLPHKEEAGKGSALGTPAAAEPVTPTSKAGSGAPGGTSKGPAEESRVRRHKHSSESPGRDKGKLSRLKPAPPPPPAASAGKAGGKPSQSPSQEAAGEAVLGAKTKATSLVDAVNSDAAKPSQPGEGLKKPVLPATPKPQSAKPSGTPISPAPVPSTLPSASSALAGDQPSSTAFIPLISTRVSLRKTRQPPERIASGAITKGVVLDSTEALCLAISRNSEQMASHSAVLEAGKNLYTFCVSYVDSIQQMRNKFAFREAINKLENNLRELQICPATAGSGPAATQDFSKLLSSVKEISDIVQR
row,Structure (SMILES),Potency
1,COc1cc(N2CCC(N3CCN(C)CC3)CC2)ccc1Nc1ncc(Cl)c(Nc2ccccc2P(C)(C)=O)n1,9150 nM (active)
2,Cc1ccc(NC(=O)N2CCN(c3nc(N)nc4sc(-c5cccnc5)nc34)CC2)cc1,inactive
3,O=C1CCC(N2C(=O)c3ccccc3C2=O)C(=O)N1 (stereo not given),inactive
4,C=CC(=O)Nc1cccc(Oc2nc(Nc3ccc(N4CCN(C)CC4)cc3OC)ncc2Cl)c1,inactive
5,CCCCCCCCCCCCc1ccc(S(=O)(=O)Nc2nncs2)cc1,inactive
6,c1cc(-c2cc(C3CCNCC3)[nH]n2)ccn1,inactive
7,CCCS(=O)(=O)Nc1ccc(F)c(C(=O)c2c[nH]c3ncc(Cl)cc23)c1F,inactive
8,Cc1cc(-c2cc(O)ccc2Cl)cc2nnc(Nc3ccc(OCCN4CCCC4)cc3)nc12,47.2 nM (active)
9,O=c1cc(N2CCOCC2)nc2c3ccccc3ccn12,inactive
10,NC1CCC(Nc2nc(Nc3ccc(C(=O)N4CCCCC4)cc3)c3ncn(-c4cccc(F)c4)c3n2)CC1 (stereo not given),3970 nM (active)
11,CN1CCN(c2ccc(Nc3ncc4cc(C#N)c(=O)n(C5CCCC5)c4n3)cc2)CC1,2430 nM (active)
12,CN1CCN(CCCNc2ncc(Cl)c(-c3cc4c(C(=O)NC5CC5)cccc4s3)n2)CC1,inactive
13,CC(C)CCN1c2nc(Nc3cc(F)c(O)c(F)c3)ncc2N(C)C(=O)C1C (stereo not given),inactive
14,Cc1[nH]nc2ncc(C(=O)N3CCC[C@H]3c3ccc(Cl)cc3)cc12,inactive
15,c1ccc(-c2oc3ncnc(NC[C@@H]4CCCO4)c3c2-c2ccccc2)cc1,inactive
16,Cc1c(Cl)cccc1S(=O)(=O)Nc1nc(NCCc2ccccc2)nc2c1CN(Cc1ccccc1)CC2,inactive
17,Cc1cccc(/C=N/Nc2cc(N3CCOCC3)nc(OCCc3ccccn3)n2)c1,inactive
18,C=CC(=O)N1CCC(Oc2cc3c(Nc4ccc(Cl)c(Cl)c4F)ncnc3cc2OC)CC1,inactive
19,O=C(O)C1(Cc2cccc(Nc3nccs3)n2)CCC(Oc2cccc(Cl)c2F)CC1 (stereo not given),1030 nM (active)
20,FC(F)(F)c1ccc(/C=C/c2nc(COc3ccc(CCCCn4ccnn4)cc3)co2)cc1,inactive

row,Structure (SMILES),Potency
1,COc1ccc(-n2c(C)c([N+](=O)[O-])c3ccc(O)cc32)cc1,inactive
2,CC[C@@](C)(Nc1ccnc(-c2c[nH]c3ncccc23)n1)C(=O)NCC(F)(F)F,7060 nM (active)
3,Cc1ccc(C(=O)Nc2ccc(Oc3cc4cnn(C)c4cc3-c3cn[nH]c3)c(F)c2)c(=O)n1-c1ccc(F)cc1,inactive
4,c1ccc2c(-c3cnn4cc(-c5ccc(N6CCNCC6)cc5)cnc34)ccnc2c1,127 nM (active)
5,CNS(=O)(=O)c1ccc2c(c1)/C(=C/c1[nH]c3c(c1CCCN1CCN(C)CC1)CCCC3)C(=O)N2,9150 nM (active)
6,Cn1ncc(NC(=O)c2nc(-c3c(F)cccc3F)sc2N)c1N1CC[C@@H](N)[C@H](F)CC1,inactive
7,Cc1[nH]c2ccccc2c1C1=C(NCCc2ccc(F)cc2)C(=O)N(C)C1=O,inactive
8,Cc1cc(Nc2ncc3c(n2)N(C)C(=O)N(c2cc(NC(=O)c4cccc(C(F)(F)F)c4)ccc2C)C3)n(C)n1,141 nM (active)
9,Cc1ccccc1-n1c([C@H](C)Nc2nc(N)nc3nc[nH]c23)nc2cccc(C)c2c1=O,inactive
10,CN1CCN(Cc2ccc(-c3cnc4[nH]cc(-c5ccc6[nH]ccc6c5)c4c3)cc2)CC1,6110 nM (active)
11,O=C(Nc1ccc(OC(F)(F)F)cc1)c1sccc1NCc1ccnc2ccccc12,inactive
12,C[C@@H]1CCNC(=O)c2cc3ccc(C(=O)Nc4nc5ccccc5n4CCCN(C)C)cc3n21,inactive
13,CCN1C(=O)CNc2ncc(-c3ccc(-c4ncn[nH]4)nc3C)nc21,inactive
14,Cn1sc(=O)n(Cc2ccccc2)c1=O,inactive
15,CC1(C)OCCn2c1nc1c(N3CCOCC3)nc(-c3cnc(N)nc3)nc12,inactive
16,COc1ccc(-n2c(SCC#N)nc3sc4c(c3c2=O)CCCC4)cc1,inactive
17,S=C(NCc1ccc2c(c1)OCO2)N1CCN(c2ncnc3c2oc2ccccc23)CC1,inactive
18,CC(C)(C)n1nc(-c2cccc3ccccc23)c2c(N)ncnc21,inactive
19,COc1cc(NC(=O)c2cccc(-n3cc(NC(=O)Nc4cccc(C)c4)cn3)c2)cc(OC)c1OC,inactive
20,COc1cc2nccc(Oc3ccc(NC(=O)Nc4ccc(F)cc4F)c(F)c3)c2cc1OC,1930 nM (active)
